# Reference: PubChem BioAssay (EPA / NIEHS)
# Activity calls are given as the source filed them. How the source made its calls: active means hit-call score of the fitted dose curve at least 0.9, where 1 is the maximum; inactive means score below 0.9.
# Assay: APR_HepG2_MitoMass_1hr: Apredica 1-hour HepG2 Assay for Mitochondrial Mass (AID 2282674)
# Conditions: high-content imaging, actives raise or lower the signal
# Experimental: APR_HepG2_1hr is a cell-based, multiplexed-readout assay that uses HepG2, a human liver cell line, with measurements taken at 1 hour after chemical dosing in a 384-well plate.APR_HepG2_MitoMass_1hr is one of 10 assay component(s) measured or calculated from the APR_HepG2_1hr assay. It is designed to make measurements of cell phenotype, a form of morphology reporter, as detected with fluorescence intensity signals by HCS Fluorescent Imaging technology.Data from the assay component APR_HepG2_MitoMass_1hr was analyzed into 1 assay endpoint. This assay endpoint, APR_HepG2_MitoMass_1hr, was analyzed with bidirectional fitting relative to DMSO as the negative control and baseline of activity. Using a type of morphology reporter, gain or loss-of-signal activity can be used to understand changes in the signaling. Furthermore, this assay endpoint can be referred to as a primary readout, because this assay has produced multiple assay endpoints where this one serves a signaling function. To generalize the intended target to other relatable targets, this assay endpoint is annotated to the cell morphology intended target family, where the subfamily is organelle conformation.
# Cells were treated with dimethyl sulfoxide (DMSO) as a solvent control at a final concentration of 0.5% v/v or with compounds in DMSO with a resulting final DMSO concentration of 0.5% v/v. Compound treatment was done at concentrations of 0.39, 0.78, 1.56, 3.12, 6.24, 12.5, 25, 50, 100, and 200 uM in duplicate on each plate. Cells were treated with compounds for 1, 24, or 72 hr. Carbonyl […] m-chloro-phenylhydrazone (CCCP) and taxol were used as positive controls for mitochondrial function and cytoskeletal stability, respectively; DMSO served as the negative control for this experiment. Cells were fixed by the direct addition of 50 uL formaldehyde in Hank's Balanced Salt Solution (HBSS) to a final concentration of 3.7%. After incubation in the fixation medium for 30 min at room temperature (293-298 K), cells were rinsed twice with HBSS and treated with cell permeabilization buffer (16 uL of 0.5% Triton X-100) for 10 min at room temperature (293-298 K) before labeling. For mitochondrial membrane potential and mitochondrial measurements, pre-fixed cells were incubated with 50 uL of MitoTracker Red CMXRos (Invitrogen) at a concentration of 250 nM for 30 min before fixation. In the remaining cases, post-fixed cells were labeled by incubation with a multiplexed mixture of primary antibodies in HBSS for 60 min at room temperature (293-298 K) to detect immunoreactivity of c-Jun (1:500), phospho-histone H3 (1:100), phospho-histone H2A.x (1:200), p53 (1:400), alpha-tubulin (1:200) and Hoechst 33342 (2 ug/mL). Cells were labeled for multiplexed imaging on two separate plates: a) Hoechst 33342, MitoTracker Red, phospho-histone H3, and alpha-tubulin, and b) Hoechst 33342, phospho-histone H2A.x, and c-Jun. A final rinse with HBSS (50 uL) was performed before analysis. The primary and secondary antibodies for the proteins were phospho-histone H3 (rabbit anti-phospho-histone H3 and FITC-donkey anti-rabbit IgG), phospho-histone H2A.x (mouse anti-phospho-histone H2A.x and FITC-donkey anti-mouse IgG), c-Jun (rabbit anti-phospho-c-Jun and Cy3-donkey anti-rabbit IgG), p53 (sheep anti-p53 and Cy5-donkey anti-sheep IgG), alpha-tubulin (mouse anti-alpha-tubulin and Cy5-donkey anti-mouse IgG). These antibodies are available as the CellCiphr HepG2 assay kit (Millipore).Digital images of each well were captured using a Cellomics ArrayScan VTI (Thermo Scientific Cellomics) (0.8 NA objective, 0.63x optical coupler, and XF-93 filter set) at 20x magnification. The images were acquired using the autofocus feature of the ArrayScan instrument, which entails the following steps. First, the camera focuses on channel 1 (Hoechst 33342), where nuclei are identified. Second, a Z offset of 1 um is used for capturing mitochondria (MitoTracker Red). Third, a Z offset of -2 um is used for capturing the cytoskeleton (tubulin). […]
SMILES,outcome,AC50
Cc1nn(C)c(Oc2ccccc2)c1C=NOCc1ccc(C(=O)OC(C)(C)C)cc1,inactive,
O=C(Nc1ccc([N+](=O)[O-])cc1Cl)c1cc(Cl)ccc1O,inactive,
CCNc1nc(N)nc(Cl)n1,inactive,
CCCCOC(=O)C(C)Oc1ccc(Oc2ccc(C(F)(F)F)cn2)cc1 (stereo not given),inactive,
c1ccc2[nH]c(-c3cscn3)nc2c1,inactive,
CCCCCCC(C)OC(=O)COc1nc(F)c(Cl)c(N)c1Cl (stereo not given),,64 µM (active)
CCCCCOC(=O)COc1cc(N2C(=O)C3=C(CCCC3)C2=O)c(F)cc1Cl,inactive,
CCN(Cc1c(F)cccc1Cl)c1c([N+](=O)[O-])cc(C(F)(F)F)cc1[N+](=O)[O-],inactive,
CCOC(=O)[C@H](C)Oc1ccc(Oc2nc3ccc(Cl)cc3o2)cc1,inactive,
CC(C)(c1ccc(O)cc1)c1ccc(O)cc1,inactive,
CCOC(=O)NCCOc1ccc(Oc2ccccc2)cc1,inactive,
COC(=O)CSc1cc(N=c2sc(=O)n3n2CCCC3)c(F)cc1Cl,inactive,
CCOC(=O)C(C)Oc1ccc(Oc2nc3ccc(Cl)cc3o2)cc1 (stereo not given),inactive,
CCOC(=O)COc1cc(-n2ncc(C(F)(F)F)c(C)c2=O)c(F)cc1Cl,inactive,
C=CCOC(Cn1ccnc1)c1ccc(Cl)cc1Cl (stereo not given),inactive,
N#CSCSc1nc2ccccc2s1,,28.1 µM (active)
COCCO,inactive,
CCCN(CCC)C(=O)SCC,inactive,
S=C(S)NCCNC(=S)S.[Mn+2].[S-]C([S-])=NCCN=C([S-])[S-].[Zn+2],inactive,
CCCN(CCC)c1c([N+](=O)[O-])cc(C(F)(F)F)c(N)c1[N+](=O)[O-],,158 µM (active)

SMILES,outcome,AC50
O=C(O)C1(C(=O)Nc2ccc(Cl)cc2Cl)CC1,inactive,
COC(=O)c1c(Cl)nn(C)c1S(=O)(=O)NC(=O)Nc1nc(OC)cc(OC)n1,inactive,
CCOC(=O)C(C)Oc1ccc(Oc2cnc3cc(Cl)ccc3n2)cc1 (stereo not given),inactive,
CCN(CC)C(=O)c1cccc(C)c1,inactive,
C#CCOC(=O)[C@@H](C)Oc1ccc(Oc2ncc(Cl)cc2F)cc1,inactive,
CCCCOCCOCCOCc1cc2c(cc1CCC)OCO2,inactive,
CCCCOC(=O)[C@@H](C)Oc1ccc(Oc2ccc(C(F)(F)F)cn2)cc1,inactive,
CN(C)C(=O)Nc1ccc(Cl)c(Cl)c1,inactive,
COc1c(Cl)ccc(Cl)c1C(=O)O,inactive,
COC(=O)c1ccc(I)cc1S(=O)(=O)NC(=O)Nc1nc(C)nc(OC)n1,inactive,
COC(=O)c1cccc(C)c1S(=O)(=O)NC(=O)Nc1nc(OCC(F)(F)F)nc(N(C)C)n1,inactive,
S=C([S-])NCCNC(=S)[S-].[Mn+2],inactive,
Oc1ccc(C(c2ccc(O)cc2)C(Cl)(Cl)Cl)cc1,inactive,
CSC(=O)c1cccc2nnsc12,inactive,
CCCOC(=O)NCCCN(C)C,inactive,
COc1nc(C)nc(NC(=O)NS(=O)(=O)c2ccccc2OCCCl)n1,inactive,
CCCCC(CC)COC(=O)c1ccccc1C(=O)O (stereo not given),inactive,
CCC(O)=C1C(=O)CC(C(=O)O)CC1=O (stereo not given),inactive,
OB(O)O,inactive,
CCCOC(=O)c1ccc(C(=O)OCCC)nc1,inactive,
